Results from PubChem BioAssay.
Several values for one entry are separate records, joined by “and”; a condition that tells them apart may be missing. Equal values may be shown once. Records with an inconclusive call do not appear. Activity calls are given as the source filed them.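 The calls were made as follows, unless noted: active = normalized viability below 100% at a tested concentration; inactive = the rest.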

Assays:
[1] = growth inhibition of DIPG glioma cells, dose response, cell-based, SU-DIPG-XVII, MIPE5.0, CellTiter-Glo, qHTS (AID 1347060; cut-off not given, nearly all actives have AC50 up to about 26 µM;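 as to AC50: cells exposed to compound for 48 hours before viability readout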); conditions: SU-DIPG-XVII viability, CellTiter-Glo ATP luminescence
[2] = growth inhibition of DIPG glioma cells, dose response, cell-based, JHH-DIPG-1, MIPE4.0, CellTiter-Glo, qHTS (AID 1347062; cut-off not given, nearly all actives have AC50 up to about 27 µM;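 as to AC50: cells exposed to compound for two days before readout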); conditions: JHH-DIPG-1 viability, CellTiter-Glo ATP luminescence
[3] = growth inhibition of DIPG glioma cells, dose response, cell-based, SU-DIPG-IV, MIPE4.0, CellTiter-Glo, qHTS (AID 1347063; cut-off not given, nearly all actives have AC50 up to about 30 µM;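 also: compound exposure lasted 48 hours before the viability readout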); conditions: SU-DIPG-IV viability, CellTiter-Glo ATP luminescence
[4] = viability loss in pontine glioma line – cell-based, SU-DIPG-XXV, MIPE5.0, CellTiter-Glo, qHTS, dose response (AID 1347065; cut-off not given, nearly all actives have AC50 up to about 26 µM;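 also: cells exposed to compound for 48 hours before ATP readout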); conditions: CellTiter-Glo ATP luminescence
[5] = SU-DIPG-VI glioma cell viability, MIPE4.0 library, CellTiter-Glo luminescence, qHTS (AID 1347066; cut-off not given, nearly all actives have AC50 up to about 30 µM;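 also: cells exposed to compound for 48 hours before readout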); conditions: CellTiter-Glo ATP luminescence
[6] = JHH-DIPG-1 glioma cell viability, MIPE5.0 library, CellTiter-Glo luminescence, qHTS (AID 1347067; cut-off not given, nearly all actives have AC50 up to about 26 µM;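 also: cells exposed to compound for 48 hours before readout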); conditions: JHH-DIPG-1 glioma viability, CellTiter-Glo ATP luminescence
[7] = SU-DIPG-XXV glioma cell viability, MIPE5.0 library, qHTS (AID 1347068; cut-off not given, nearly all actives have IC50 up to about 30 µM;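 as to IC50: cells exposed to compound for 48 hours before viability readout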)
[8] = sensitizers of A549 cells to miR-34 induction, primary screen, imaging, A549 dox-inducible miR-34, nuclei and caspase counts (AID 1347080;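 active = compounds whose cell count with miR-34 switched on is under 0.7 times the count with it off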); conditions: A549 miR-34 inducible, Hoechst nuclei count, 48 h
[9] = modifiers of HSF1 nuclear foci, imaging, Selleck Cancer Library (AID 1347162; in the data active = plate-normalised HSF1 focus index below about 0.46); conditions: human cells, at 10 µM; SSMD: measured here: HSF1 foci SSMD mean; cell count: measured here: cell number; plate-normalised HSF1 focus index: stronger effect = lower value
[10] = survival rescue of mitochondrial mutant cells in low glucose, primary screen, MELAS cybrids, Rieske KO mouse fibroblasts, CellTiter-Glo (AID 1508586;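 active = mean z-score across replicates of 1.96 or higher in either the MELAS or the Rieske mutant cell line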;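 also: z relative to plate mean and SD of compound and empty wells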)
[11] = ovarian cancer cell viability with rucaparib, profiling panel, oncology-focused library, rucaparib conditional (AID 1508598); conditions: patient-derived ovarian cancer cells, CellTiter-Glo viability, 144 h, stronger effect = lower value
[12] = stronger effect = lower value, cell number ratio, induced over uninduced
[13] = measured here: relative caspase fold change +Dox/-Dox
[14] = measured here: total cells with miR-34 induction, stronger effect = lower value
[15] = measured here: total cells without miR-34 induction
[16] = MELAS cybrid survival, CellTiter-Glo 48 h, stronger effect = higher value
[17] = Rieske KO mouse fibroblast survival, CellTiter-Glo 72 h
[18] = at 0.000305 µM, OCI-C5x cells, with rucaparib 10 µM, 100% = cells with rucaparib alone
[19] = at 0.000305 µM, OCI-C5x cells, without rucaparib
[20] = at 0.000305 µM, OCI-P5x cells, with rucaparib 20 µM, 100% = cells with rucaparib alone
[21] = at 0.000305 µM, OCI-P5x cells, without rucaparib
[22] = at 0.00122 µM, OCI-C5x cells, with rucaparib 10 µM, 100% = cells with rucaparib alone
[23] = at 0.00122 µM, OCI-C5x cells, without rucaparib
[24] = at 0.00122 µM, OCI-P5x cells, with rucaparib 20 µM, 100% = cells with rucaparib alone
[25] = at 0.00122 µM, OCI-P5x cells, without rucaparib
[26] = at 0.00488 µM, OCI-C5x cells, with rucaparib 10 µM, 100% = cells with rucaparib alone
[27] = at 0.00488 µM, OCI-C5x cells, without rucaparib
[28] = at 0.00488 µM, OCI-P5x cells, with rucaparib 20 µM, 100% = cells with rucaparib alone
[29] = at 0.00488 µM, OCI-P5x cells, without rucaparib
[30] = at 0.0195 µM, OCI-C5x cells, with rucaparib 10 µM, 100% = cells with rucaparib alone
[31] = at 0.0195 µM, OCI-C5x cells, without rucaparib
[32] = at 0.0195 µM, OCI-P5x cells, with rucaparib 20 µM, 100% = cells with rucaparib alone
[33] = at 0.0195 µM, OCI-P5x cells, without rucaparib
[34] = at 0.0781 µM, OCI-C5x cells, with rucaparib 10 µM, 100% = cells with rucaparib alone
[35] = at 0.0781 µM, OCI-C5x cells, without rucaparib
[36] = at 0.0781 µM, OCI-P5x cells, with rucaparib 20 µM, 100% = cells with rucaparib alone
[37] = at 0.0781 µM, OCI-P5x cells, without rucaparib
[38] = at 0.313 µM, OCI-C5x cells, with rucaparib 10 µM, 100% = cells with rucaparib alone
[39] = at 0.313 µM, OCI-C5x cells, without rucaparib
[40] = at 0.313 µM, OCI-P5x cells, with rucaparib 20 µM, 100% = cells with rucaparib alone
[41] = at 0.313 µM, OCI-P5x cells, without rucaparib
[42] = at 1.25 µM, OCI-C5x cells, with rucaparib 10 µM, 100% = cells with rucaparib alone
[43] = at 1.25 µM, OCI-C5x cells, without rucaparib
[44] = at 1.25 µM, OCI-P5x cells, with rucaparib 20 µM, 100% = cells with rucaparib alone
[45] = at 1.25 µM, OCI-P5x cells, without rucaparib
[46] = at 5 µM, OCI-C5x cells, with rucaparib 10 µM, 100% = cells with rucaparib alone
[47] = at 5 µM, OCI-C5x cells, without rucaparib
[48] = at 5 µM, OCI-P5x cells, with rucaparib 20 µM, 100% = cells with rucaparib alone
[49] = at 5 µM, OCI-P5x cells, without rucaparib

CCN(CC)CCCCNc1nc2cc(Cl)c(Cl)cc2nc1-c1ccc(-c2cccs2)s1
active: AC50 [1] 6.61 µM | AC50 [2] 7.43 µM | AC50 [3] 7.43 µM | AC50 [4] 5.25 µM | AC50 [5] 14.8 µM | AC50 [6] 9.34 µM

NC(=O)N1CCC(CC(=O)N2CCC([C@H]3c4ncc(Br)cc4CCc4cc(Cl)cc(Br)c43)CC2)CC1
active: AC50 [1] 18.6 µM | AC50 [2] 23.5 µM | AC50 [3] 18.7 µM | AC50 [4] 16.6 µM | AC50 [5] 16.6 µM | AC50 [6] 23.5 µM

CCOC(CN1C(=O)[C@](CC(=O)Nc2ccc(C)cc2)(NC(=O)Nc2ccc(C)cc2)c2ccccc21)OCC
active: AC50 [1] 23.5 µM | AC50 [3] 14.8 µM | AC50 [4] 18.6 µM | AC50 [6] 20.9 µM | IC50 [7] 23.5 µM
inactive: outcome [2]

CC(C)CC(=O)Nc1n[nH]c2c1CN(C(=O)C1CCN(C)CC1)C2(C)C
1320: cell count [8, 14]
0.942: fold change [8, 13]
active: AC50 [1] 6.61 µM | AC50 [2] 1.05 µM | AC50 [3] 2.35 µM | AC50 [4] 10.5 µM | AC50 [6] 4.17 µM | IC50 [7] 10.5 µM | z-score [10, 16] 2.08 | viability [11, 28] 95.7% | viability [11, 32] 75.5% | viability [11, 33] 92.9% | viability [11, 40] 99.5% | viability [11, 41] 96% | viability [11, 44] 75.7% | viability [11, 45] 69% | viability [11, 46] 45.8% | viability [11, 47] 69.4% | viability [11, 48] 25.6% | viability [11, 49] 6.68%
-5.41: SSMD [9]
7270: cell count [9]
inactive: fold change [8, 12] 1.09 | plate-normalised HSF1 focus index [9] 0.661 | viability [11, 18] 123% | viability [11, 19] 128% | viability [11, 20] 101% | viability [11, 21] 115% | viability [11, 22] 108% | viability [11, 23] 125% | viability [11, 24] 101% | viability [11, 25] 118% | viability [11, 26] 120% | viability [11, 27] 128% | viability [11, 29] 112% | viability [11, 30] 120% | viability [11, 31] 130% | viability [11, 34] 112% | viability [11, 35] 134% | viability [11, 36] 107% | viability [11, 37] 122% | viability [11, 38] 109% | viability [11, 39] 118% | viability [11, 42] 109% | viability [11, 43] 113%
1210: cell count [8, 15]
-0.842: z-score [10, 17]

COc1cc2c(NC3CCN(C(C)C)CC3)nc(C3CCCCC3)nc2cc1OCCCN1CCCC1
active: AC50 [1] 23.5 µM | AC50 [2] 8.33 µM | AC50 [3] 18.7 µM | AC50 [4] 20.9 µM | IC50 [7] 23.5 µM

Cn1cncc1[C@@](N)(c1ccc(Cl)cc1)c1ccc2c(c1)c(-c1cccc(Cl)c1)cc(=O)n2C
4560: cell count [8, 15]
0.725: fold change [8, 13]
-0.393: z-score [10, 17]
-8.89: SSMD [9]
active: AC50 [1] 33.2 µM | AC50 [2] 23.5 µM | AC50 [3] 8.33 µM | AC50 [4] 16.6 µM | AC50 [5] 18.7 µM | AC50 [6] 18.6 µM | viability [11, 32] 98.9% | viability [11, 33] 85.9% | viability [11, 36] 92.4% | viability [11, 37] 67.4% | viability [11, 39] 99.3% | viability [11, 40] 74.4% | viability [11, 41] 66.7% | viability [11, 44] 23.5% | viability [11, 45] 28.3% | viability [11, 46] 1.75% | viability [11, 47] 5.47% | viability [11, 48] 0.988% | viability [11, 49] 1.42%
inactive: fold change [8, 12] 1.1 | plate-normalised HSF1 focus index [9] 0.564 | z-score [10, 16] -0.557 | viability [11, 18] 113% | viability [11, 19] 115% | viability [11, 20] 102% | viability [11, 21] 113% | viability [11, 22] 118% | viability [11, 23] 111% | viability [11, 24] 103% | viability [11, 25] 109% | viability [11, 26] 115% | viability [11, 27] 122% | viability [11, 28] 107% | viability [11, 29] 107% | viability [11, 30] 114% | viability [11, 31] 123% | viability [11, 34] 111% | viability [11, 35] 121% | viability [11, 38] 113% | viability [11, 42] 101% | viability [11, 43] 104%
4640: cell count [9]
5030: cell count [8, 14]

COc1ccc(F)c(F)c1C(=O)c1cnc(NC2CCN(S(C)(=O)=O)CC2)nc1N
inactive: outcome [5] | fold change [8, 12] 0.981
1740: cell count [8, 14]
active: AC50 [1] 1.86 µM | AC50 [2] 2.64 µM | AC50 [3] 1.18 µM | AC50 [4] 2.09 µM | AC50 [6] 3.72 µM | IC50 [7] 1.86 µM | z-score [10, 16] 2.86
0.805: fold change [8, 13]
-3.07: z-score [10, 17]
1770: cell count [8, 15]

CCCCCCCCCCCC(CC1OC(=O)C1CCCCCC)OC(=O)C(CC(C)C)NC=O (stereo unspecified)
9250 and 6710: cell count [8, 14]
2.53 and 0.818: fold change [8, 13]
10300 and 7610: cell count [8, 15]
inactive: outcome [1] | outcome [2] | outcome [3] | outcome [5] | outcome [6] | outcome [7] | fold change [8, 12] 0.897 and 0.881 | z-score [10, 16] 1.14
-1.74: z-score [10, 17]

CC(=O)OCC(=O)[C@@]1(O)[C@H](C)C[C@H]2[C@@H]3C=C(C)C4=Cc5c(cnn5-c5ccccc5)C[C@]4(C)[C@H]3[C@@H](O)C[C@@]21C
active: AC50 [1] 20.9 µM | AC50 [2] 9.35 µM | AC50 [3] 5.26 µM | AC50 [4] 23.5 µM | AC50 [5] 26.4 µM
inactive: outcome [7]

CC(C)(C)c1cc(C(C)(C)C)c(NC(=O)c2c[nH]c3ccccc3c2=O)cc1O
1.04: fold change [8, 13]
0.598: z-score [10, 17]
5840: cell count [8, 15]
inactive: outcome [2] | outcome [3] | outcome [5] | fold change [8, 12] 0.893 | z-score [10, 16] -0.385
active: AC50 [1] 11.8 µM | AC50 [4] 10.5 µM | AC50 [6] 14.8 µM | IC50 [7] 16.6 µM
5220: cell count [8, 14]
